Inconclusive results are not listed. Active and inactive are the calls of the source. How the source made its calls: active means hit-call score of the fitted dose curve at least 0.9, where 1 is the maximum; inconclusive means response in the unintended direction; inactive means score below 0.9.

Sequence of human Cyclin-Dependent Kinase 6 (CDK6), CDK6 (gene 1021) (Q00534 whole entry, looked up): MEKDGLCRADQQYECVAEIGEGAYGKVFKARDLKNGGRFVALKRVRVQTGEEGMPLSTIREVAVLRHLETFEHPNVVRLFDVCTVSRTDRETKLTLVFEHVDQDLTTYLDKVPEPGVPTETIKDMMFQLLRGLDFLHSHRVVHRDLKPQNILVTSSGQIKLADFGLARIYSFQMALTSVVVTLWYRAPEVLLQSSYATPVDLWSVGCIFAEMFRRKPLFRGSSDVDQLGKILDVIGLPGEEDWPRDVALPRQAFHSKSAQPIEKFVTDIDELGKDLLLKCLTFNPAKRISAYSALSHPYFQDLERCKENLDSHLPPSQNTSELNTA

For this assay, the target named is human Cyclin-Dependent Kinase 6 (CDK6), CDK6 (gene 1021) (UniProt Q00534). Put plainly: NVS_ENZ_hCDK6: NovaScreen (NVS) Enzymatic Assay for human Cyclin-Dependent Kinase 6 (CDK6). As for the experimental part:
NVS_ENZ_hCDK6 is a biochemical, single-readout assay that uses extracted gene-proteins in a cell-free assay. Measurements were taken 1 hour after chemical dosing in a 384-well plate.NVS_ENZ_hCDK6 is one of one assay component(s) measured or calculated from the NVS_ENZ_hCDK6 assay. It is designed to make measurements of enzyme activity, a form of enzyme reporter, as detected with fluorescence intensity signals by Fluorescence and electrophoretic mobility shift technology.Data from the assay component NVS_ENZ_hCDK6 was analyzed into 1 assay endpoint. This assay endpoint, NVS_ENZ_hCDK6, was analyzed in the positive analysis fitting direction relative to DMSO as the negative control and baseline of activity. Using a type of enzyme reporter, loss-of-signal activity can be used to understand changes in the enzymatic activity as they relate to the gene CDK6. Furthermore, this assay endpoint can be referred to as a primary readout, because this assay has produced multiple assay endpoints where this one serves a enzymatic activity function. To generalize the intended target to other relatable targets, this assay endpoint is annotated to the kinase intended target family, where the subfamily is serine/threonine kinase.
Binding assays used specific radioligands (tritiated, iodinated) with non-radioactive competitive displacement ligands in agonist or antagonist protocols (as indicated) and various reference compounds and inhibitors to titrate specific binding to receptors and transporters. Most enzyme assays (CYPs, kinases, phosphatases, proteases, HDACs) used recombinant protein and specific substrates (fluorescence mostly, some colorimetric and radioactive) and inhibitors, followed by a biochemical separation of substrate and product. All assays for the biochemical HTS were initially run in duplicate at a single concentration (10 uM for CYP450 assays and 25 uM for all others). […] Each assay was run with positive and negative controls, and concurrent controls on every plate. The follow-up (secondary) screen tested active chemical-pairs in concentration series, as well as a few additional assays not tested in the primary screen, some selected negative inactives, and several cases re-run in the concentration series for confirmatory purposes.
By AC50 is commonly meant the midpoint of the concentration-response curve, whichever way the signal moves. For `S=C(S)NCCNC(=S)S.[Mn+2].[S-]C([S-])=NCCN=C([S-])[S-].[Zn+2]`, the AC50 is 9.65 µM (active). `S=C([S-])NCCNC(=S)[S-].[Mn+2]`: the AC50 was 10.5 µM (active). On the same count and under the same terms, then `CN(C)[C@@H]1C(=O)C(C(N)=O)=C(O)[C@@]2(O)C(=O)C3=C(O)c4c(O)cccc4[C@@](C)(O)[C@H]3[C@H](O)[C@@H]12`, with 23.1 µM (active).

Turning to `Nc1c(Cl)c(Cl)nc(C(=O)O)c1Cl`, the outcome was inactive.

The values above are taken from PubChem BioAssay AID2283145 (EPA ToxCast).
